Test results published in ChEMBL document CHEMBL3988442, “University of Dundee, Small-Polar-MMV Screening Library” (2021).

system: Trypanosoma cruzi; assay: Trypanosoma cruzi phosphomannomutase and mannose-1-phosphate guanylyltransferase assay; format: functional; design: scale not given: direction of the effect not stated beside the values; details: 10 µM

First: CN(C)c1cc2c(nn1)CCN(C(=O)C1CCc3ccccc31)C2 (stereo not drawn)
Second: Cc1nnc2n1CCN(C(=O)c1cn(-c3ccccc3Cl)nn1)C2
The Percent Effect of the first is lower: -0.283% for the first, 0.992% for the second.

First: Cc1cccnc1NC(=O)NC(C)Cn1cccn1 (stereo not drawn)
Second: O=C(NCCc1ccccn1)NC1CCN(c2ncccn2)CC1
The Percent Effect of the first is lower: -5.62% for the first, -1.59% for the second.

First: O=C(NCCNC(=O)N1CCC(c2ccccc2)C1)C1CC1 (stereo not drawn)
Second: CN(C(=O)NCCCN1CCCC1)C1CCN(c2ccccc2)C1=O (stereo not drawn)
The Percent Effect of the first is higher: 4.44% for the first, -7.71% for the second.

Compared with `COc1ccnc(N2CCN(C(=O)Cc3ccc(C#N)cc3)CC2)n1`, `CC(C)OCC(=O)N1CCCN(Cc2ccc(C#N)cc2)CC1` is lower in Percent Effect: 3.82% for the first, 0.94% for the second.

Compared with `Fc1ccc(CNCC2OCCc3cn(CC4CC4)nc32)cc1` (stereo not drawn), `CC1CCCCN1CCNC(=O)c1ccn(-c2ccc(F)cc2)n1` (stereo not drawn) is higher in Percent Effect: 2.05% for the first, 6.51% for the second.

Compared with `Cc1ccc(NC(=O)N2CCOC(C)C2)cc1Cl` (stereo not drawn), `CCc1nc(C(=O)N2CCN(C)CC2C)nn1-c1ccccc1Cl` (stereo not drawn) is lower in Percent Effect: 2.58% for the first, -7.19% for the second.

Compared with `Cc1ccc(CN(Cc2ccccn2)C2CC(C)(C)NC(C)(C)C2)s1`, `CNC(=O)C1Cn2ccnc2C2(CCN(Cc3cccc(C)n3)CC2)O1` (stereo not drawn) is lower in Percent Effect: -3.95% for the first, -6.35% for the second.

Going from `CN(C)c1ncccc1CNC(=O)N1CCCC1CN1CCCCC1` (stereo not drawn) to `O=C(CCN1CCCC1C1CCCCC1)N1CCc2sccc2C1` (stereo not drawn), the Percent Effect rises from -2.25% to 5.75%.

First: Cc1nn(CCO)c(C)c1CNC1CCc2c(Cl)cccc21 (stereo not drawn)
Second: Cc1nn(C)c(C)c1C1CCCN1C(=O)c1cc[nH]n1 (stereo not drawn)
The Percent Effect of the first is higher: 8.67% for the first, -4.41% for the second.

Going from `O=C(Cc1ccsc1)N1CCCC(c2n[nH]c3nccnc23)C1` (stereo not drawn) to `O=C(c1ccsc1)N1CCc2c(CNc3ncccn3)n[nH]c2C1`, the Percent Effect rises from 4.94% to 6.95%.

Compared with `CN(C)CC(=O)N1CCCC2(CCC(=O)N(CCc3c[nH]cn3)C2)C1` (stereo not drawn), `CCO[C@@H]1CO[C@@]2(CCCN(C(=O)COc3ccccc3OC)C2)C1` is lower in Percent Effect: 1.48% for the first, 0.888% for the second.

Going from `CCc1n[nH]c(C2CN(C(=O)c3csnn3)CCO2)n1` (stereo not drawn) to `CCc1noc(C2CCCCN2C(=O)c2ccoc2C)n1` (stereo not drawn), the Percent Effect falls from 7.15% to -7.47%.

Compared with `COc1cccc(CCNC(=O)CN2CCN(C)CC2C)c1` (stereo not drawn), `CC(C)OCCN(Cc1cccc(O)c1)C1CCC(O)CC1` (stereo not drawn) is lower in Percent Effect: -4.92% for the first, -5.96% for the second.

Compared with `Oc1ccc(N2CCN(Cc3cc4c(cc3Br)OCCO4)CC2)cc1`, `O=C(Cc1ccc2c(c1)OCCO2)NC1CCCC1` is lower in Percent Effect: -1.07% for the first, -11.2% for the second.

Compared with `Cc1cnn(CC2CCCN2Cc2cc(=O)n3cccc(C)c3n2)c1` (stereo not drawn), `Cc1cc2n(n1)CC(CNCc1ccnc(-n3ccnc3C)c1)CN2` (stereo not drawn) is higher in Percent Effect: 6.75% for the first, 7.52% for the second.

First: CCc1noc(C(C)N2CCN(Cc3nc(C)c(C)o3)CC2)n1 (stereo not drawn)
Second: CN(Cc1ccc(N2CCCCC2)cc1)Cc1noc(C(C)(C)C)n1
The Percent Effect of the first is lower: -6.39% for the first, 0.492% for the second.

Going from `CC(C)NC(=O)c1ccc2c(c1)nc1n2CCN(c2ccccc2)C1` to `CCn1nc(CC(C)C)cc1C(=O)N1CC[C@@H](O)C1`, the Percent Effect rises from -1.97% to 2.82%.

Compared with `CCN(CC)C(=O)CCNc1cncc(-n2nc(C)cc2C)n1`, `CN(Cc1ccc(F)cc1)CC1(O)CCCN(CC(C)(C)C)C1=O` (stereo not drawn) is higher in Percent Effect: -7.92% for the first, 3.79% for the second.

First: Cc1ncsc1CN1C[C@H](C(=O)N2CCCO2)[C@@H]2CCO[C@@H]2C1
Second: CCS(=O)(=O)N1CCC(c2nnc(CN3CCCC3)n2C2CC2)CC1
The Percent Effect of the first is higher: 7.74% for the first, 2.82% for the second.

`O=C(c1ccc2c(c1)COC2)N1CCN(CC2CC2)CC1` showed a Percent Effect of -0.283%.

molecular target: T1, Arginase-2, mitochondrial (Homo sapiens) (UniProt P78540); assay: in vitro enzyme assay to detect the production of urea directly proportional to the activity of Arginase II; format: functional; design: scale not given: in the data most compounds retested in dose-response had high values; details: 33.3 µM
T1 sequence (whole entry): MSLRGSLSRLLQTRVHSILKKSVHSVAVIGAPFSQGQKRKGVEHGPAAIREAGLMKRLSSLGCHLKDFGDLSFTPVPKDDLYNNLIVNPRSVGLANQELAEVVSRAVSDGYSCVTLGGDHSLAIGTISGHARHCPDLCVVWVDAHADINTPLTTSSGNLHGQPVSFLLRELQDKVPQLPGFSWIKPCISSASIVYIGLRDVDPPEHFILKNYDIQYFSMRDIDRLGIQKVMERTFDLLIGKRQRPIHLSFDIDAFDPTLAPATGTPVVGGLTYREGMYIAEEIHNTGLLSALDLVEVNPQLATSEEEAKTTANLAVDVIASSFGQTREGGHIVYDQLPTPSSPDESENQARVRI

First: CN(C)c1cc2c(nn1)CCN(C(=O)C1CCc3ccccc31)C2 (stereo not drawn)
Second: Cc1nnc2n1CCN(C(=O)c1cn(-c3ccccc3Cl)nn1)C2
The Percent Effect of the first is higher: 0.38% for the first, -2.79% for the second.

Compared with `Cc1cccnc1NC(=O)NC(C)Cn1cccn1` (stereo not drawn), `O=C(NCCc1ccccn1)NC1CCN(c2ncccn2)CC1` is higher in Percent Effect: 1.78% for the first, 2% for the second.

Compared with `O=C(NCCNC(=O)N1CCC(c2ccccc2)C1)C1CC1` (stereo not drawn), `CN(C(=O)NCCCN1CCCC1)C1CCN(c2ccccc2)C1=O` (stereo not drawn) is lower in Percent Effect: 2.38% for the first, 0.766% for the second.

Going from `COc1ccnc(N2CCN(C(=O)Cc3ccc(C#N)cc3)CC2)n1` to `CC(C)OCC(=O)N1CCCN(Cc2ccc(C#N)cc2)CC1`, the Percent Effect rises from 1.9% to 2.68%.

Compared with `Fc1ccc(CNCC2OCCc3cn(CC4CC4)nc32)cc1` (stereo not drawn), `CC1CCCCN1CCNC(=O)c1ccn(-c2ccc(F)cc2)n1` (stereo not drawn) is lower in Percent Effect: -4.78% for the first, -16% for the second.

Going from `Cc1ccc(NC(=O)N2CCOC(C)C2)cc1Cl` (stereo not drawn) to `CCc1nc(C(=O)N2CCN(C)CC2C)nn1-c1ccccc1Cl` (stereo not drawn), the Percent Effect rises from -6.39% to 0.36%.

Compared with `Cc1ccc(CN(Cc2ccccn2)C2CC(C)(C)NC(C)(C)C2)s1`, `CNC(=O)C1Cn2ccnc2C2(CCN(Cc3cccc(C)n3)CC2)O1` (stereo not drawn) is lower in Percent Effect: -0.232% for the first, -8.6% for the second.

First: CN(C)c1ncccc1CNC(=O)N1CCCC1CN1CCCCC1 (stereo not drawn)
Second: O=C(CCN1CCCC1C1CCCCC1)N1CCc2sccc2C1 (stereo not drawn)
The Percent Effect of the first is higher: -0.356% for the first, -5.21% for the second.

First: Cc1nn(CCO)c(C)c1CNC1CCc2c(Cl)cccc21 (stereo not drawn)
Second: Cc1nn(C)c(C)c1C1CCCN1C(=O)c1cc[nH]n1 (stereo not drawn)
The Percent Effect of the first is higher: 46.9% for the first, -1.07% for the second.

Compared with `O=C(Cc1ccsc1)N1CCCC(c2n[nH]c3nccnc23)C1` (stereo not drawn), `O=C(c1ccsc1)N1CCc2c(CNc3ncccn3)n[nH]c2C1` is lower in Percent Effect: -1.16% for the first, -44.6% for the second.

Compared with `CN(C)CC(=O)N1CCCC2(CCC(=O)N(CCc3c[nH]cn3)C2)C1` (stereo not drawn), `CCO[C@@H]1CO[C@@]2(CCCN(C(=O)COc3ccccc3OC)C2)C1` is higher in Percent Effect: -45.5% for the first, 8.39% for the second.

First: CCc1n[nH]c(C2CN(C(=O)c3csnn3)CCO2)n1 (stereo not drawn)
Second: CCc1noc(C2CCCCN2C(=O)c2ccoc2C)n1 (stereo not drawn)
The Percent Effect of the first is lower: -5.26% for the first, -4.05% for the second.

Compared with `COc1cccc(CCNC(=O)CN2CCN(C)CC2C)c1` (stereo not drawn), `CC(C)OCCN(Cc1cccc(O)c1)C1CCC(O)CC1` (stereo not drawn) is lower in Percent Effect: 3.51% for the first, 0.744% for the second.

Compared with `Oc1ccc(N2CCN(Cc3cc4c(cc3Br)OCCO4)CC2)cc1`, `O=C(Cc1ccc2c(c1)OCCO2)NC1CCCC1` is lower in Percent Effect: -2.21% for the first, -2.85% for the second.

First: Cc1cnn(CC2CCCN2Cc2cc(=O)n3cccc(C)c3n2)c1 (stereo not drawn)
Second: Cc1cc2n(n1)CC(CNCc1ccnc(-n3ccnc3C)c1)CN2 (stereo not drawn)
The Percent Effect of the first is higher: 35.5% for the first, -4.98% for the second.

First: CCc1noc(C(C)N2CCN(Cc3nc(C)c(C)o3)CC2)n1 (stereo not drawn)
Second: CN(Cc1ccc(N2CCCCC2)cc1)Cc1noc(C(C)(C)C)n1
The Percent Effect of the first is lower: -0.766% for the first, 0% for the second.

Compared with `CC(C)NC(=O)c1ccc2c(c1)nc1n2CCN(c2ccccc2)C1`, `CCn1nc(CC(C)C)cc1C(=O)N1CC[C@@H](O)C1` is higher in Percent Effect: -9.68% for the first, 9.38% for the second.

Compared with `CCN(CC)C(=O)CCNc1cncc(-n2nc(C)cc2C)n1`, `CN(Cc1ccc(F)cc1)CC1(O)CCCN(CC(C)(C)C)C1=O` (stereo not drawn) is lower in Percent Effect: 4.71% for the first, 3.09% for the second.

First: Cc1ncsc1CN1C[C@H](C(=O)N2CCCO2)[C@@H]2CCO[C@@H]2C1
Second: CCS(=O)(=O)N1CCC(c2nnc(CN3CCCC3)n2C2CC2)CC1
The Percent Effect of the first is lower: -7.58% for the first, 12.5% for the second.

`O=C(c1ccc2c(c1)COC2)N1CCN(CC2CC2)CC1` was tested, and the Percent Effect was -1.52%.
